The text below walks through data of PubChem BioAssay (NCI).

Test [1] is described as follows: NCI Yeast Anticancer Drug Screen. Data for the rad50 strain (AID 155).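 Note: 0% = growth of vehicle-only cultures of the same strain.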 The note with it: S. cerevisiae rad50 strain growth inhibition; at 50.0 µM; hits give high values. Summed up:
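DNA repair mutant yeast, compound exposure, growth read-out; inhibition is taken relative to vehicle.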

Test [2] can be described thus: NCI Yeast Anticancer Drug Screen. Data for the mec2-1 strain (AID 157). The note with it: S. cerevisiae mec2-1 strain, at 50.0 µM, hits give high values. In outline:
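Mutant yeast (mec2-1) grown with compound; growth inhibition relative to vehicle control reported.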

Test [3] in a line: NCI Yeast Anticancer Drug Screen. Data for the sgs1 mgt1 strain (AID 161).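 Note: 0% = growth of cultures given vehicle only.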 Conditions: S. cerevisiae sgs1 mgt1 strain, at 50.0 µM, hits give high values. In outline: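 Yeast cells carrying a defined DNA-repair defect were exposed to test compounds. Growth inhibition was measured relative to vehicle-treated controls.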
Test [4] can be described thus: NCI Yeast Anticancer Drug Screen. Data for the cln2 rad14 strain (AID 165).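 Note: 0% = growth equal to vehicle treated cultures.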 Conditions: S. cerevisiae cln2 rad14 strain, at 50.0 µM, hits give high values. In outline: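 Readout is yeast growth inhibition versus vehicle-treated controls, using a strain with cln2 and rad14 alterations exposed to compound.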
Test [5] in a line: NCI Yeast Anticancer Drug Screen. Data for the bub3 strain (AID 167). Conditions: S. cerevisiae bub3 mutant strain, at 50.0 µM, hits give high values. Summed up:
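In this screen, a yeast mutant lacking normal mitotic checkpoint function is challenged with compound. Relative growth versus vehicle gives the inhibition value.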

A short description of test [6]: NCI Yeast Anticancer Drug Screen. Data for the mlh1 rad18 strain (AID 175). Conditions: S. cerevisiae mlh1 rad18 strain growth inhibition; at 50.0 µM; hits give high values. In outline:
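Genetically defined yeast (DNA repair-deficient) exposed to compounds; growth inhibition determined relative to vehicle.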

The panel holds about 79,000 compounds, 15% with a hit somewhere; the sample as a whole holds those more often. Values without a mark were called inactive. Calls of active or inactive are those of the source. Cut-off read from the data, not from the text of the source: active = growth inhibition above about 70%; inactive = the rest.

Regarding `CC(CCl)NS(=O)(=O)c1ccccc1` (stereo not given), the growth inhibition in test [1] was 2.1%; in test [2] it was 2.85%; in test [3], -2.85%; in test [4], 0.85%; in test [5], -7.5%; in test [6], -8.05%.

As for `CC(=O)OCC1COC(C)(c2ccccc2)O1` (stereo not given), the growth inhibition in test [1] is 4.65%; in test [2], 0.3%; in test [3] it was -6.65%; in test [4], 3.7%; in test [5], 4.15%; in test [6], -9.55%.

For the molecule `Brc1ccccc2cc(-c3ccccc3)nc1-2`, the growth inhibition was 54.9% in test [1]; 30.5% in test [2]; 34.5% in test [3]; 19.9% in test [4]; 37.2% in test [5]; -7% in test [6].

`CCCCCCCCNC(=O)/C(=C\c1ccc(/C=C(/NC(=O)c2ccccc2)C(=O)NCCCCCCCC)cc1)NC(=O)c1ccccc1`: the growth inhibition in test [1] is -14%; in test [2], -23.4%; in test [3], -20.4%; in test [4], 11.7%; in test [5] it was -17.9%; in test [6], -4%.

As to `COc1ccc(C(O)CC(O)(C(F)(F)F)C(F)(F)F)cc1` (stereo not given), the growth inhibition is 52.7% in test [1]; 27.6% in test [2]; 35.3% in test [3]; 20.3% in test [4]; 46% in test [5]; 80.8% (active) in test [6].

For the molecule `CSc1nc2c(ncn2C2OCC(O)C(O)C2O)c(=O)n1C` (stereo not given), the growth inhibition in test [1] is 12%; in test [2], 7.7%; in test [3], -24.2%; in test [4], 29.6%; in test [5] it was -4.35%; in test [6], 15.6%.

In the case of `O=C(CCCCCCCCC(=O)OCC1OC(n2cnc3c(=O)[nH]cnc32)C(O)C1O)OCC1OC(n2cnc3c(=O)[nH]cnc32)C(O)C1O` (stereo not given), the growth inhibition in test [1] was -47.5%; in test [2] it was -44.7%; in test [3] it was -42.3%; in test [4], -8.3%; in test [5], -22.9%; in test [6], -35.3%.

In the case of `C=C(C)C1CCC2(C=O)CCC3(C)C(CCC4C5(C)CCC(O)C(C)(C)C5CCC43C)C12` (stereo not given), the growth inhibition in test [1] is 25.9%; in test [2] it was 37%; in test [3], 25.1%; in test [4], 15.8%; in test [5], 26%; in test [6] it was 20.8%.

As to `CN(c1ccccc1)C1C(=O)N(c2ccccc2)C1/C=C/c1ccccc1` (stereo not given), the growth inhibition in test [1] is -8.7%; in test [2] it was 0.8%; in test [3], 13.3%; in test [4], 29.4%; in test [5], 11.9%; in test [6], 39.1%.

Regarding `O=C(Nc1nc2ccccc2n1Cc1ccc(Cl)cc1)C(=O)NC12CC3CC(CC(C3)C1)C2`, the growth inhibition in test [1] is -9%; in test [2], -24.5%; in test [3], 1%; in test [4], -0.6%; in test [5], 6.8%; in test [6] it was -8.6%.

In the case of `Fc1ccccc1-c1nnc(-c2ccccc2F)o1`, the growth inhibition in test [1] was 1.65%; in test [2], 8.3%; in test [3], 6.85%; in test [4], 10.8%; in test [5], 48.2%; in test [6], 1.3%.

Take `CN(C)CCN(CCN(C)C)CCN(C)C`: the growth inhibition was 6.85% in test [1]; -21.5% in test [2]; 12.3% in test [3]; 9.45% in test [4]; 25.1% in test [5]; 14.6% in test [6].

Regarding `O=C(O)c1cccc(O)c1C(=O)O`, the growth inhibition in test [1] is 29.2%; in test [2], -3.4%; in test [3], 21.9%; in test [4], 21.2%; in test [5], 0.75%; in test [6], 33.9%.

On to `CCNC(=O)COc1ccc(Br)cc1Br`, for which the growth inhibition in test [1] is -3.7%; in test [2], -5.2%; in test [3], -3.8%; in test [4], 11.2%; in test [5] it was 8.4%; in test [6] it was 15.2%.

As to `CCCC(C(=O)O)C(O)(CC(=O)O)C(=O)O` (stereo not given), the growth inhibition in test [1] is 18.6%; in test [2], -14.6%; in test [3], 11.4%; in test [4], -32.1%; in test [5] it was 7.85%; in test [6], -20.6%.

For `CCCCCCCC(=O)NN(Cn1c(=S)sc2ccccc21)Cn1c(=S)sc2ccccc21`, the growth inhibition in test [1] is 32%; in test [2], 9.25%; in test [3], 26.7%; in test [4] it was 21.7%; in test [5], -2.7%; in test [6] it was 6.65%.

On to `FC(F)(F)C[P+](c1ccccc1)(c1ccccc1)c1ccccc1`, for which the growth inhibition in test [1] was 40.9%; in test [2], 13.1%; in test [3] it was 15.3%; in test [4], 16.9%; in test [5], 11.5%; in test [6], 26%.

Consider `CCc1c(CBr)c(=O)[nH]c2ccccc12`, for which the growth inhibition in test [1] was 8.7%; in test [2] it was -8.1%; in test [3] it was -10.8%; in test [4], 0.9%; in test [5], 1.3%; in test [6], 2.55%.

Turning to `Cc1c(C#N)c(=N)oc2ccccc12`, the growth inhibition is 7.9% in test [1]; 7.35% in test [2]; 22.8% in test [3]; 14.5% in test [4]; 18.1% in test [5]; -31.5% in test [6].

As for `Cc1cc(S(=O)(=O)Nc2n[nH]c(N)n2)c(Cl)cc1Cl`, the growth inhibition is -52% in test [1]; 1.55% in test [2]; -56% in test [3]; -51% in test [4]; 9.4% in test [5]; -48.5% in test [6].
